PLK1 PBD block – blocks phosphopeptide binding to human PLK1 polo-box domain; Plk1 PBD binding of FITC phosphopeptide, fluorescence polarization; Potency, µM, for the others: max response, negative = inhibition, usual class: inhibitors; 2.8% of 360,000 active; AID 720504; note: potency is the fitted concentration of half-maximal effect; series mostly up to about 57 µM; % is set by controls: 0 for no effect and ±100 for the full control effect; nearly all actives have a fitted effect of over 65% in size
BAZ2B inh – BAZ2B (human) inhibition; Q9UIF8; AlphaScreen BAZ2B-H3K14Ac peptide displacement; Potency, µM (titrated, usually from 114 µM), for inactives: at the highest dose activity change, negative = inhibition, usual class: inhibitors; 4.4% of 360,000 active; note: potency is the fitted concentration of half-maximal effect; % is set by controls: 0 for no effect and ±100 for the full control effect; nearly all actives have a fitted effect of over 60% in size
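Multi-concentration screen (max 110 uM) measuring displacement of acetylated histone H3 peptide from BAZ2B by AlphaScreen, using 50 nM protein, 50 nM peptide and 10 ug/mL streptavidin donor plus Ni-chelate acceptor beads.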
JMJD2A Tudor – blocks the human JMJD2A Tudor domain | Potency, µM (series often up to 114 µM), inactives show top-dose activity change, negative = inhibition, actives largely listed as inhibitors | O75164 | AlphaScreen JMJD2A-Tudor / H3K4me3 peptide binding | 4.4% of 390,000 active | AID 504339; note: potency is the fitted concentration of half-maximal effect; % is set by controls: 0 for no effect and ±100 for the full control effect; nearly all actives have a fitted effect of over 50% in size
GCN5L2 inh – blocks human GCN5L2 histone acetyltransferase. Q92830. GCN5L2 HAT assay, ThioGlo1 CoA-SH fluorescence. Potency, µM (doses to about 58.9 µM), without a hit: at the top dose activity change, negative = inhibition, usual class: inhibitors. 0.21% of 390,000 active; note: potency is the fitted concentration of half-maximal effect; % is set by controls: 0 for no effect and ±100 for the full control effect
Target sequence (Q92830 whole entry, looked up): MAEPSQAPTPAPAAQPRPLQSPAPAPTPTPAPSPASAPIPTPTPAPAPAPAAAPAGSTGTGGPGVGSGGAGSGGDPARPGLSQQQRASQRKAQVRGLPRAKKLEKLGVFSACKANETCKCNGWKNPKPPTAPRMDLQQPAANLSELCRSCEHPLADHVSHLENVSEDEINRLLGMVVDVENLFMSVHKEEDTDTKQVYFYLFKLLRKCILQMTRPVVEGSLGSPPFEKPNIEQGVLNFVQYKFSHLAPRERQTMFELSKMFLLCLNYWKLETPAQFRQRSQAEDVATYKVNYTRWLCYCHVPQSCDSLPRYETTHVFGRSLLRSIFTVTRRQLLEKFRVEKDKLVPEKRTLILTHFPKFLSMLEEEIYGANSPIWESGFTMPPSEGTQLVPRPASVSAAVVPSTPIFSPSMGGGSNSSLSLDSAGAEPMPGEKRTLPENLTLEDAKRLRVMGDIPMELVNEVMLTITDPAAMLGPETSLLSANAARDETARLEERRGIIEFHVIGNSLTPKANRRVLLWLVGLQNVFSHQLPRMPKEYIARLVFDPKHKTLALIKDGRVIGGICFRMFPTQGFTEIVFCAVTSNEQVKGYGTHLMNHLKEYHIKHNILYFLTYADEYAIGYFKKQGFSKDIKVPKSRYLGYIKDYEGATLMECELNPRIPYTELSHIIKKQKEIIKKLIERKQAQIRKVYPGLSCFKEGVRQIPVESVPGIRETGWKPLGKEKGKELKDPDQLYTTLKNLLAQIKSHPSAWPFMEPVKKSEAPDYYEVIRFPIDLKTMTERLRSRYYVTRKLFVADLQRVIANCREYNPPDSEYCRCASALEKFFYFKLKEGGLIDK
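qHTS, 1536-well. 20nM enzyme, pH 7.5 HEPES/EDTA/Tween-20 buffer; 15 min compound preinc., RT. Start: 75uM H3(1-25), 70uM AcCoA, 50uM ThioGlo1. Read Ex340/Em540 at t=0 (autofluorescence flag) and t=20 min.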
HP1b chromo inh – inhibitors of HP1-beta chromodomain binding to methylated histone tails | Potency, µM (highest dose often 114 µM), without a hit: top-dose activity change, negative = inhibition, usual class: inhibitors | 0.56% of 390,000 active | AlphaScreen HP1-beta / biotin-H3K9me3 peptide binding; note: potency is the fitted concentration of half-maximal effect; nearly all actives have a fitted effect of over 70% in size
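HP1-beta protein (50 nM final) preincubated 30 min at room temperature with biotinylated H3(1-18)K9me3 peptide (50 nM) in PBS pH 7.4, 0.01% Tween-20, then compound added for 30 min. AlphaScreen streptavidin donor/nickel chelate acceptor beads (10 ug/mL final), 30 min dark, luminescence read.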
PI5P4Ka inh – PI5P4K alpha (human) kinase inhibition; AID 652105; PI5P4Kalpha enzyme, ADP-Glo luminescence, 60 min; active compounds read low; 1.2% of 330,000 active; max response, %; P48426; active = max response of -50% or lower; inconclusive = between -30% and -50%; inactive = -30% or higher; note: value at the top dose of about 77 µM; % is set by controls: 0 for no effect and ±100 for the full control effect
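Quantitative HTS of the MLSMR library against PI5P4Kalpha with substrate. ATP added last at 5 microM final; room temperature, 60 minutes. Remaining ATP depleted, ADP converted and read as luminescence.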
Numbers without * were called inactive; ? = inconclusive; . = not tested or not shown; ! = not active in a repeat; [ ] = dose if it differs, or a comment. This is a sample that favours compounds with a hit; in the whole collection about 7% have one here. Unless noted, calls come from the whole dose curve; as a rule, active = well fitted curve in the direction sought with a large enough effect; inconclusive = small, poorly fitted or top-dose-only effect, or another doubt; inactive = no such curve, though single readings can be large; an effect the other way counts as inactive or inconclusive.

SMILES	PLK1 PBD block	BAZ2B inh	JMJD2A Tudor	GCN5L2 inh	HP1b chromo inh	PI5P4Ka inh
CCN1C(=O)C(=C/C=C/c2ccco2)C(=O)N(CC)C1=S	?	44.7µM*	50.1µM*	-7.7%	?	-97.3*
CCN(CC)c1ccc(/C=C2\C(=O)NC(=S)N(C)C2=O)o1	91.5%	?	-26.4%	-2.3%	-8.2%	-3.4
O=C(Nc1cccc(F)c1)N1CC2(CCNCC2)C1	.	.	.	-3.7%	.	.
Cc1ccc(-c2n[nH]c(=S)n2-c2ccccc2)cc1	-17.5%	10.0%	20µM*	-0.3%	2.5%	4.3
CCS(=O)(=O)N1CCN(C2CCC(C)CC2)CC1 (stereo unspecified)	-6.4%	56.2µM*	6.31µM*	-2.9%	?	.
O=C1NCCOC(=O)[C@@H](Cc2ccc(F)cc2)CC/C=C/C[C@H]1CC(=O)N(CCO)Cc1ccccc1	-4.2%	.	-13.7%	2.9%	39.0%	3.4
N#CCCn1cc(C(=O)Nc2ccc(F)cc2)c(-c2ccc([N+](=O)[O-])cc2)n1	18.9µM*	-12.4%	-25.8%	-21.7%	?	-6.8
CCC(COC(=O)c1cc(OC)c(OC)c(OC)c1)(c1ccccc1)N(C)C (stereo unspecified)	-16.4%	-38.0%	50.1µM*!	-4.1%	-7.0%	10.7
COC(=O)C1=C(c2ccc(F)cc2OCc2ccccc2)C[C@@H]2CC[C@H]1N2C(=O)NCc1ccc(N(C)C)cc1	-7.9%	10µM*	22.4µM*	-10.8%	?	4.2
O=P1(c2ccccc2)Nc2ccccc2N1c1ccccc1 (stereo unspecified)	-0.2%	.	50.1µM*	.	?	-11.0
Cn1c(=O)cc(OCC(=O)N2CCN(C3CCCCC3)CC2)c2ccccc21	-9.8%	5.7%	-19.0%	-9.4%	29.9%	3.0
Cn1ccnc1P(=S)(c1nccn1C)N1CCOCC1	26.7µM*	?	35.5µM*	-5.2%	?	.
CCOc1ccc2nc(NC(=O)c3cccn(Cc4ccccc4C)c3=O)sc2c1	.	1.2%	4.2%	-4.6%	32.1%[57 µM]	.
C[C@]12CCC3C(CC[C@H]4C[C@@H](O)CC[C@]34C)[C@@H]1CCC2=O (stereo partly specified)	.	.	.	-4.7%	.	.
COc1ccccc1C(=O)Nc1ccc2nc(SCC(=O)N3CCCc4ccccc43)sc2c1	.	-36.5%	-16.2%	-8.1%	66.2%	.
COc1cc(CNC(=O)CCCC/C=C/C(C)C)ccc1O	-5.2%	9.2%	-5.8%	-20.7%	51.1%	-0.1
COc1ccc(NC(=O)CCc2nc(C3=CCN(Cc4cccc(Cl)c4)CC3)no2)cc1OC	.	50.1µM*	56.2µM*	-16.4%	-4.5%[57 µM]	.
O=C(O)c1cccc2c1NC(C(=O)O)C1CC(Sc3ccccc3[N+](=O)[O-])C(Cl)C21 (stereo unspecified)	8.44µM*	6.31µM*	14.1µM*	?	-93.5%	-67.4*
COCCCOc1ccnc(CS(=O)c2nc3ccccc3[nH]2)c1C (stereo unspecified)	?	?	35.5µM*	-12.2%	22.4µM*	?
CCC1CCCCN1CCCNS(=O)(=O)c1ccc2c(c1)oc(=O)n2C (stereo unspecified)	0.2%	-19.4%	-15.3%	2.5%	50.0%	1.8
O=C(c1ccc(F)cc1)N1CCC(N2CCCCCC2)CC1	-6.4%	50.1µM*	?	0.2%	?	-0.7
COC(=O)C1=C(c2cccc(OCc3ccccc3)c2)C[C@@H]2CC[C@H]1N2C(=O)NCc1ccc(N(C)C)cc1	-3.4%	10µM*	20µM*	-13.8%	?	1.7
CCCCC/C=C\C/C=C\C/C=C\C/C=C\CCCC(=O)NCCCl	.	.	.	0.1%	.	.
CN[C@@H]1C[C@@]2(C)O[C@@H]([C@@H]1OC)n1c3ccccc3c3c4c(c5c6ccccc6n2c5c31)C(=O)NC4	.	.	.	-18.8%	.	.
Cc1ccc(-n2c(-c3nn(C)c(C)c3Cl)n[nH]c2=S)cc1	29.9µM*	-30.6%	?	0.5%	-15.5%	9.5
SMILES	PLK1 PBD block	BAZ2B inh	JMJD2A Tudor	GCN5L2 inh	HP1b chromo inh	PI5P4Ka inh
CN(CCc1ccc(Cl)c(Cl)c1)[C@@H]1CCCC[C@@H]1N1CCCC1	.	.	.	-0.4%	.	.
CC1=C/C(=N\NC(=S)NCCc2ccccc2)CC(C)(C)C1	-5.9%	?	50.1µM*	-1.2%	-11.4%	-3.2
Nc1ccc(Br)cc1	-11.3%	.	-9.4%	.	3.6%	2.6
C[N+]1([O-])[C@@H]2CC(OC(=O)[C@@H](CO)c3ccccc3)C[C@@H]1[C@H]1O[C@H]12 (stereo partly specified)	.	.	.	10µM*!	.	.
CS(=N)(=O)CC[C@@H](N)C(=O)O (stereo partly specified)	.	.	.	12.4%[21.4 µM]	.	.
COc1ccccc1N1CCN(Cc2c(F)cccc2F)CC1	-7.0%	-27.3%	-26.9%	-0.5%	14.6%	.
CCOC(=O)N1CC(C)N(/[N+]([O-])=N/Oc2ccc([N+](=O)[O-])cc2[N+](=O)[O-])CC1C (stereo unspecified)	.	.	89.1µM*	.	-12.0%	.
Cc1ccc(N2C(=O)/C(=C/c3ccc(CN(CCC#N)S(C)(=O)=O)o3)C(=O)NC2=S)cc1	5.97µM*	50.1µM*	17.8µM*	-29.3%	50.1µM*	-70.9*
O=C(CN1CCOCC1)c1cccc2ccccc12	-23.4%	50.1µM*	7.94µM*	-6.4%	-25.6%	-22.5
Cc1ccccc1-c1cncnc1NCCc1cnc[nH]1	.	.	.	-3.6%	.	.
Nc1ccc(N=Nc2ccccc2)cc1	-9.7%	22.4µM*	44.7µM*	-3.0%	?	11.3
C=C/C(=C/C(=O)C[C@H](C)C[C@@H](C)CC[C@H](O)[C@H](C)C(=O)C[C@@H](O)[C@H](C)[C@@H](C)OC(=O)C[C@@H](O)C1=C(C)C(=O)OC1=O)CC	.	.	.	3.16µM*	.	.
COc1ccc(NC(=S)NC2CC3CCC(C2)N3Cc2ccco2)cc1 (stereo unspecified)	5.3%	?	-15.2%	10.9%	25.0%	0.1
c1ccc([Se]c2c(-c3ccccc3)[se]c3ccccc23)cc1	.	.	.	-11.5%	.	.
Cc1ccc(C)c(N)c1	-2.4%	11.8%	-9.0%	0.9%	65.2%	-4.6
CCOC(=O)[C@]12Cc3cc(C)ccc3[C@H]1N(CCC(=O)OC)C(=O)c1cc(OC)ccc12	?	.	.	.	.	0.2
CN(C(=O)Cc1ccc(Cl)c(Cl)c1)[C@H](CN1CCCC1)c1ccccc1	.	.	.	7.1%	.	.
c1ccc2c(c1)c1cc[n+]2CCCCC[n+]2ccc(c3ccccc32)NCCCCCN1	.	.	.	0.4%	.	.
CN(C)c1ccc(C(O)P(=O)(OC2CCCCC2)OC2CCCCC2)cc1 (stereo unspecified)	-10.1%	44.7µM*	?	9.6%	-5.3%	5.4

High-throughput results: PubChem, National Center for Advancing Translational Sciences (NCATS)
